# Measurements reported in PubChem BioAssay (Tox21).
# Results filed as inconclusive are left out. Where a call stands in place of a potency, no number is given. The source made the active and inactive calls. The call rests on the fitted dose curve; in most records, active means well fitted inhibition curve with a large enough effect in the repeat runs; inconclusive means weak or mixed curves; inactive means no such curve, though single readings can be large or run the other way.
# Assay: qHTS assay to identify small molecule antagonists of the estrogen related receptor (ERR) signaling pathway from Tox21 library (AID 1224848); further: nearly all actives have a fitted effect of over 50% in size
# Conditions: ERR reporter cell line, luciferase antagonist mode, 18 h; series mostly up to 92.4 µM
# Source text: U.S. Tox21 Program National Center for Advancing Translational Sciences [NCATS] NIH Chemical Genomics Center [NCGC] U.S. Environmental Protection Agency [EPA] National Institutes of Environmental Health Sciences [NIEHS] National Toxicology Program [NTP] U.S. Food and Drug Administration [FDA] Tox21 Assay Overview: Estrogen related receptors (ERRs), the first orphan nuclear receptors discovered, play an important role in the control of cellular energy metabolism. ERRs are required for high-energy production in response to the environmental challenges. ERR-alpha was also identified as an adverse marker for breast cancer progression; ERR-alpha-positive tumors have a poor prognosis. To screen and to identify environmental compounds that perturb the ERR signaling pathways could provide valuable information for potential therapeutic or preventive measures in the treatment of metabolic disease. For identifying ERR antagonists, ERR cell line (provided by NTP) has been used to screen Tox21 10K library.
# Tox21 Assay Protocol Summary: The ERR cells were dispensed at 2,000 cells/5 ul/well in 1536-well white plates using a Multidrop dispenser. After the assay plates were incubated at a 37 C/5% CO2 incubator for 6 hours, 23 nL of compounds dissolved in DMSO, positive and negative controls or DMSO only was transferred to the assay plate by a pin tool. The plates were incubated at 37 C for 18 hours. 4 ul/well of One-Glo reagent was added into the assay plates using a Flying Reagent Dispenser. After 30-minute incubation at room temperature, the luminescence intensity in the plates was measured using a ViewLux plate reader.
# Potency means the concentration at half of the fitted maximal effect.
Compound,Potency,"activity, negative = inhibition"
CC(=O)Nc1cc([As](=O)(O)O)ccc1O,inactive,–
CN1CCC(O)(c2ccc(F)cc2)C(C(=O)c2ccc(F)cc2)C1 (stereo not given),inactive,–
CC1=C(C(=O)O)N2C(=O)[C@@H](N)[C@H]2SC1,–,6% [at 19 µM] (inactive)
CC(COc1ccc(Oc2ccccc2)cc1)Oc1ccccn1 (stereo not given),inactive,–
O=C1c2ccccc2C(=O)c2ccccc21,–,18.9% [at 19 µM] (inactive)
ClCCOCOCCCl,inactive,–
N#CC(CCc1ccc(Cl)cc1)(Cn1cncn1)c1ccccc1 (stereo not given),17.2 µM (active),–
C[N+](=O)[O-],inactive,–
COC(=O)c1ccccc1S(=O)(=O)NC(=O)N(C)c1nc(C)nc(OC)n1,inactive,–
CNC(=O)N(C)c1nc2ccccc2s1,inactive,–
CC(C)(C)NCC(O)c1cc(Cl)c(N)c(Cl)c1 (stereo not given),inactive,–
CCC(Cl)[N+](=O)[O-] (stereo not given),inactive,–
CC1(C)COP(Oc2ccccc2)OC1,inactive,–
CC1=NNC(=O)N(/N=C/c2cccnc2)C1,inactive,–
CC1CCC(=O)O1 (stereo not given),inactive,–
CCS(=O)(=O)C(C)(C)S(=O)(=O)CC,inactive,–
ClC(Br)Br,inactive,–
COC(=O)COc1ccc(Cl)cc1Cl,inactive,–
C=CCC1=C(C)[C@@H](OC(=O)[C@@H]2[C@@H](C=C(C)C)C2(C)C)CC1=O,21.7 µM (active),–
[As]#[In],inactive,–

Compound,Potency,"activity, negative = inhibition"
CNC(=O)Oc1ccccc1C1OCCO1,inactive,–
C=C(C)[C@@H]1CC=C(C=O)CC1,inactive,–
C1CCC(C2CCCCC2)CC1,inactive,–
CCCCCCBr,inactive,–
CCNc1nc(NC(C)C)nc(OC)n1,inactive,–
COc1cc(OC)nc(Sc2cccc(Cl)c2C(=O)O)n1,inactive,–
CCCSP(=S)(OCC)Oc1ccc(Cl)cc1Cl (stereo not given),inactive,–
CCCCCCI,inactive,–
CC1(C)C(=O)NC(=O)NC1=O,inactive,–
O=C1CN=C(c2ccccc2)c2cc([N+](=O)[O-])ccc2N1,inactive,–
COc1cc(C[C@@H](C)N)c(OC)cc1C,inactive,–
O=[N+]([O-])c1cccc2c([N+](=O)[O-])cccc12,30.8 µM (active),–
CNC(=O)Oc1ccc(N(C)C)c(C)c1,inactive,–
Cc1cc(C)c(C(=O)P(=O)(C(=O)c2c(C)cc(C)cc2C)c2ccccc2)c(C)c1,inactive,–
COCC(=O)N(c1c(C)cccc1C)N1CCOC1=O,inactive,–
CCCCC(=O)Cl,inactive,–
ClCCCN1CCN(c2cccc(Cl)c2)CC1,inactive,–
CCOC(=O)NC(=S)Nc1ccccc1NC(=S)NC(=O)OCC,inactive,–
CCC(C)(C)c1cc(-n2nc3ccccc3n2)c(O)c(C(C)(C)CC)c1,39.2 µM (active),–
N#Cc1c(Cl)cccc1Cl,inactive,–
